# Results published in the supplement of paper PMC6555819.
# Tests used:
# Assay in all cases: PBM binding z-score (relative to random genomic background probes); higher = stronger binding; sequences stand for … in GC…GCGATTGACAGCGTAGAATGAAGG
# [1] = system: FXR:RXRa (NR concentration 270 nM, RXRa partner concentration 90 nM)
# Method in brief: (§1)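 On custom Agilent 4×180K arrays, double-stranded probes with 34-nt variable regions carried direct-repeat seeds, single-nucleotide variants, half-site ablations or random human genomic background. Ligand-free nuclear receptor dimers were applied for 1 h, and binding was read with antibodies against each partner (one per run). Binding z-scores come from regression-normalized fluorescence, with the random background probes as reference.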
# [2] = system: LXRa:RXRa (NR concentration 270 nM, RXRa partner concentration 90 nM)
# Method in brief: as §1
# [3] = system: LXRa homodimer (NR concentration 270 nM)
# Method in brief: as §1
# [4] = system: LXRb:RXRa (NR concentration 270 nM, RXRa partner concentration 90 nM)
# Method in brief: as §1
# [5] = system: LXRb homodimer (NR concentration 270 nM)
# Method in brief: as §1
# [6] = system: PPARa:RXRa (NR concentration 270 nM, RXRa partner concentration 90 nM)
# Method in brief: as §1
# [7] = system: PPARg:RXRa (NR concentration 180 nM, RXRa partner concentration 90 nM)
# Method in brief: as §1
# [8] = system: PPARg:RXRa 270nM:90nM, anti-RXR (NR concentration 270 nM, RXRa partner concentration 90 nM)
# Method in brief: as §1
# [9] = system: PPARg:RXRa 30nM:10nM, anti-RXR (NR concentration 30 nM, RXRa partner concentration 10 nM)
# Method in brief: as §1
# [10] = system: PPARg:RXRa 90nM:30nM, anti-RXR (NR concentration 90 nM, RXRa partner concentration 30 nM)
# Method in brief: as §1
Sequence,PBM binding z-score [1],PBM binding z-score [2],PBM binding z-score [3],PBM binding z-score [4],PBM binding z-score [5],PBM binding z-score [6],PBM binding z-score [7],PBM binding z-score [8],PBM binding z-score [9],PBM binding z-score [10]
TCCTATAGGTAAACAGGTGAAAGTCCGTAAGTTA,0.613,0.51,0.24,0.845,-0.235,2.07,1.63,2.96,3.27,3.17
GCTCGGAGGACAAGTTCAGAGCTTTGTCCGTAGA,0.263,0.115,-0.227,0.0203,-0.625,0.311,-0.94,-0.31,-1.15,-0.738
CCTACTGGGCCACGAAAGGTCAATGATTCAGTGA,3.22,4.61,2.93,3.95,-0.0572,4.44,4.52,4.6,1.66,3.59
TCTAGTTGCTCAAAGGTCACACACTCGAAATGCG,5.09,5.26,3.7,5.39,1.49,5.88,6.32,6.78,6.1,6.91
CGACCTAGGTCAAGGACAGTGAATCTCCGCACGC,4.5,2.95,-0.0211,2.07,-0.684,3.94,3.55,3.19,0.64,1.86
GGAGCGAGGGCAAGTTGATAGCAGAGTTTGATGG,0.394,0.0427,-0.544,0.219,-0.594,0.728,0.238,0.276,-0.604,-0.121
TCTGCTAGGTCAACGCTGGTCAGCTAATCTGCTA,3.47,3.1,-0.234,1.74,-0.356,3.27,2.09,3.24,1.85,2.54
ATCTATAGGTAAAGTTCAGTGAAAGATCGATAGA,1.21,1.7,1.38,1.19,0.71,2.2,3.67,4.69,2.81,4.71
TAGCCTAGGTCAGATCGGGCCAGTATCCGCTATA,2,1.05,-0.375,0.765,-0.472,1.69,0.405,0.707,-0.351,-0.0749
GCTATTAGTTGAAAGGCCAACCGAATGATTCTCG,0.0459,0.417,0.216,0.305,-0.435,1.3,1.43,3.21,1.27,2.6
CGTCGAAGGTCAAAGGTCAGTGAAGAGATGACGG,8.44,6.95,3.31,6.62,1.89,7.42,10.4,8.74,7.87,8.95
ATATGTAGGTTTAGGGTCATTCAGGTTGGTTCGC,4.11,3.91,1.71,3.97,1.36,4.59,5.96,6.54,4.91,6.7
CTACCATGGTGAACAAGGTCGTTGATTACTATTC,0.251,0.452,0.165,1.23,-0.219,1.07,0.161,0.378,-0.000193,0.175
CGAAATAGGTCAGAACAGGACAGTGAAGGATGAT,2.81,2.42,0.564,1.63,0.228,3.89,4.52,4.6,2.18,3.59
TCATATAGGTAATTCAGGTGAAAGTCGGCATCTA,1.4,1.17,0.456,1.25,0.393,1.87,1.09,2.58,4.33,3.59
CGAACTAGGTCAGAACCGGACAGTGAAGGATGAT,0.841,0.508,-0.0192,0.198,-0.379,2.72,4.56,4.31,1.5,3.4
AGAACGAGGGCACGCTGAGTGGATAGCAGAGTAG,0.65,0.494,-0.357,-0.0395,-1.03,1.77,1.99,1.64,0.26,1.29
